The whole screen tested about 3,300 compounds, of which about 280 (8.5%) were called active.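 How the source made its calls: active means mean growth inhibition over the two runs of 50% or more; inactive means mean growth inhibition under 50%.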 The full list was thinned out, with actives kept by preference.
Experiment: A549 NSCLC cell proliferation inhibitors – ATP luminescence, human non-small cell lung line, primary screen (AID 371);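 further: compound exposure lasted 72 h before the ATP read; 0% = untreated cell signal and 100% = no luminescence left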
Details: at 10 µM, stronger effect = higher value

Growth inhibition, inactive:
O=C(O)CCCCCCC1C(=O)NC(=O)N1CCC(O)C1CCCCC1 (stereo unspecified) -11.2%, Cc1cc(C)n(-c2c(F)c(F)c(CN3CCCCC3)c(F)c2F)n1 9.57%, COc1ccc(C2C=C(c3ccc(C)cc3)Nc3ncnn32)cc1 (stereo unspecified) 30.1%, N/C(=N\S(=O)(=O)c1ccc(Cl)s1)c1ccccc1 13.5%, COC(=O)c1ccc(=O)n(Cc2ccc3c(c2)OCO3)c1 8.75%, O=C(COc1ccccc1)Nc1ccc(-c2nnc(-c3ccco3)o2)cc1 -6.02%, Cc1cc(/C(O)=C2\C(=O)C(=O)N(CCN(C)C)C2c2ccncc2)ccc1OCc1ccccc1 (stereo unspecified) 2.4%, CN(CCCCCC(=O)/C=N/O)Cc1ccccc1 1.07%, Cc1cc(N/C=C/C(=O)c2cccc3ccccc23)no1 40.5%, COc1ccccc1C1CC(c2ccc(Cl)cc2)Nc2nc(N)nn21 (stereo unspecified) 8.72%, Cc1cc(C)n(S(=O)(=O)Cc2ccccc2)n1 6%, FC(F)(F)c1cccc(-n2cccc2/C=N/n2cnnc2)c1 9.69%, CN(C)CCC=C1c2ccccc2CCc2ccccc21 26.6%, CN(C)c1ccc(C=NCC2(O)CCOC(C)(C)C2)cc1 (stereo unspecified) -1.1%, Cc1cc(C)n(CC2CC(=O)N(c3ccc(Cl)c(Cl)c3)C2=O)n1 (stereo unspecified) 0.6%, CCCSc1nnc2n(C)c(=O)c3c4c(sc3n12)CCC4 20.4%, O=C(c1ccc(F)cc1)N1CCC(N2CCCCCC2)CC1 0.08%, CCN(CC)CCN1C(=O)C(O)=C(C(=O)c2cc3ccccc3o2)C1c1cccnc1 (stereo unspecified) -1.01%, Cn1c(OCc2ccc3c(c2)OCO3)nc2c1c(=O)n(Cc1cccc(Cl)c1)c(=O)n2C -0.73%, O=C(NCCCn1ccnc1)C(Cc1ccccc1)N1C(=O)c2ccccc2C1=O (stereo unspecified) 2.6%, CCN(CC)C(=O)CSC1=C(C#N)C(c2ccco2)C(C(=O)OCCOC)=C(C)N1 (stereo unspecified) 1.8%, Cn1c(N2CCN(c3ccccn3)CC2)nc2c1c(=O)n(Cc1ccccc1Cl)c(=O)n2C 7.18%, CC1(C)Cc2c(C#N)c(SCCC#N)nc(N3CCOCC3)c2CS1 26.4%, CCOC(=O)N1CCN(c2ncnc3c2[nH]c2ccc(OC)cc23)CC1 28.5%, CCOC(=O)c1ccc(N2CC(O)=C(c3nc4ccccc4c(=O)[nH]3)C2=N)cc1 2.08%, Cc1cc(-c2ccccc2)nnc1NCCN1CCOCC1 -7.35%, CCN(CC)CCNc1ncnc2c1[nH]c1ccc(OC)cc12 42.2%, COCCCNc1nc2c(c(=O)[nH]c(=O)n2C)n1CC(O)COc1ccccc1 (stereo unspecified) 13.7%, Cc1c(NC(=O)c2ccc(=O)oc2)c(=O)n(-c2ccccc2)n1C -1.44%, CCCCSc1nnc2n(CCc3ccccc3)c(=O)c3c4c(sc3n12)COC(C)(C)C4 13.8%, CC(C)c1nc2sc3c(c2c(=O)o1)CCCC3 0.69%, Cc1nc2oc(C(=O)c3ccc(Br)cc3)c(N)c2c2c1COC(C)(C)C2 24.5%, CCN1CCCC1Cn1cnc2c([nH]c3ccc(C)cc32)c1=O (stereo unspecified) 6.64%, Cn1c(=O)c2c(nc(Oc3ccc4c(c3)OCO4)n2Cc2ccc(Br)cc2)n(C)c1=O 38%, COc1ccc(C=NCCCN2CCOCC2)cc1 2.05%, CN(C)CCCN1c2ccccc2Sc2ccccc21 29.4%, COc1ccc(NC(=O)Nc2cccc(C(=O)N3CCOCC3)c2)cc1OC 1.01%, CSc1nc(N)nc(SCC(=O)CC(=O)OC(C)C)c1C#N 7.59%, CC(C)Cc1nc(N2CCOCC2)c(C#N)c2c1CCC2 4.59%, COc1ccc(C(=O)c2ccc(N3CCOCC3)cc2)c(OC)c1 44.9%, O=C1OC2CCC1(c1ccccc1)C2 (stereo unspecified) -2.09%, Nc1nc(Cl)nc2c1ncn2[C@@H]1O[C@H](CO)[C@@H](O)[C@H]1O 33.3%, Cc1ccc(N2C(=O)C3ON(c4ccccc4)C(c4ccncc4)C3C2=O)cc1 (stereo unspecified) 7.22%, CC(=O)NC(=O)Nc1sc(=S)n(C)c1C -19.1%, Cc1cccc(N2CN=c3s/c(=C\c4ccncc4)c(=O)n3C2)c1 5.71%, Cc1cccc(C)c1NC(=O)C1CCCCN1C (stereo unspecified) -1.85%, CCCC1C2C(=O)N(c3ccccc3OC)C(=O)C2ON1c1ccccc1 (stereo unspecified) 5.99%, CC(C)CN1C(=O)NC(NC(=O)c2cccnc2)(C(F)(F)F)C1=O (stereo unspecified) -0.36%, Nc1nnnn1/N=C/c1ccccn1 3.3%, C=CCn1c(SCC(=O)OC)nc2sc3c(c2c1=O)CCN(C)C3 0.89%, CCOC(=O)CC1=C(C(=O)OCC)C(c2ccc(OC)c(OC)c2)C(C#N)=C(N)O1 (stereo unspecified) -2.02%, Cc1ccc(OCC(=O)N2CCC(N3CCCCCC3)CC2)cc1 0.02%, CC[C@H]1OC(=O)C[C@@H](O)[C@H](C)[C@@H](O[C@@H]2O[C@H](C)C[C@H](N(C)C)[C@H]2O)[C@@H](CC=O)C[C@@H](C)C(=O)C=C[C@]2(C)O[C@H]2[C@@H]1C 24.4%, C=CCn1c(SCC#N)nc2c(c1=O)C(C)(C)Cc1ccccc1-2 28.8%, CC(=O)N=C(N)Sc1nc2ccccc2[nH]1 6.73%, O=S1CCCSC1c1cccnc1 (stereo unspecified) -0.58%, CC(=O)C(=[N+]=[N-])C(=O)NCc1ccccc1 -2.8%, CC1(C)Cc2c(C#N)c(N3CCN(C(=O)c4ccccc4)CC3)nc(-c3ccco3)c2CS1 12.2%, Cc1ccc(C2/C(=C(/O)c3ccc(OC(C)C)cc3)C(=O)C(=O)N2CCN2CCOCC2)cc1 (stereo unspecified) -0.89%, CCCCCCSC1=C(C#N)C(c2ccccc2)CC(=O)N1 (stereo unspecified) 17.1%, OCCNc1nc(-c2ccccc2)c2ccccc2n1 -2.09%, Cc1cc(=O)n2[nH]cnc2n1 4.42%, COc1ccccc1C1C(C#N)=C(N)Oc2cc(C)n(Cc3ccccn3)c(=O)c21 (stereo unspecified) -10.3%, Cc1nnc(SCC(=O)N2CCOCC2)c2ccccc12 -4.15%, CCCc1nnc(NC(=O)Nc2ccccc2OC)s1 17.3%, Cn1c(=O)c2c(nc(NCc3ccc4c(c3)OCO4)n2Cc2ccccc2Cl)n(C)c1=O 20.1%, COC(=O)c1[nH]c2cc(OC)ccc2c1NC(=O)CN1CCC(C(N)=O)CC1 -2.17%, CC1(C)Cc2c(C#N)c(NCCc3ccccc3)nc(-c3ccco3)c2CO1 1.2%, Cc1ccc(S(=O)(=O)N2CCN(c3nc(C(C)C)c4c(c3C#N)CC(C)(C)OC4)CC2)cc1 29.3%, COC(=O)CSc1nc(N)nc(C)c1Br 0.51%, CC1CCc2cc(F)cc3c(O)c(C(=O)NCc4ccco4)c(=O)n1c23 (stereo unspecified) 46.7%, O=C1c2ccccc2C(=O)N1CC1c2ccccc2CCN1C(=O)N1CCOCC1 (stereo unspecified) 5.08%, CNC(=O)c1cc2c(ccc3ccccc32)oc1=N 9.88%, COc1cccc(-c2nc(NC(C)(C)C)c3ccccc3n2)c1O 20.9%, COn1c(=S)[nH]c2ccccc2c1=O 3.49%, COc1ccc2c(c1OC)C(=O)O[C@@H]2[C@H]1c2c(cc3c(c2OC)OCO3)CCN1C 28.5%, Cc1c(/C(O)=C2\C(=O)C(=O)N(CCN(C)C)C2c2cccs2)cnn1-c1ccccc1 (stereo unspecified) 0.12%, Cc1csc2nc(CSc3nc4ccccc4o3)cn12 29.3%, c1ccc(-n2c(Cc3cccnc3)nc3cnccc32)cc1 -4.36%, CN1C(=O)c2c(sc3c2CCCC3)NC1c1ccccc1O (stereo unspecified) 27.8%, Cc1cc(O)c(C(C)C)cc1N=C1CSC(=O)N1 7.06%

Growth inhibition, active:
C[C@]12CC[C@@H]3c4ccc(OC(=O)c5ccccc5)cc4CC[C@H]3[C@@H]1CC[C@@H]2O 73.8%, CCC1CCCCN1c1nc(-c2ccncc2)nc2ccccc12 (stereo unspecified) 74.9%, COc1ccc(CC(=O)Nc2cccc(-c3nnc(-c4ccco4)o3)c2)cc1 64%, CC(C)(C)c1ccc(C(O)CCCN2CCC(C(O)(c3ccccc3)c3ccccc3)CC2)cc1 (stereo unspecified) 95.9%, COc1ccc(CNc2oc(COc3ccc(Cl)cc3)nc2C#N)cc1 74.1%, CC[C@]1(O)CC2CN(CCc3c([nH]c4ccccc34)[C@@](C(=O)OC)(c3cc4c(cc3OC)N(C=O)[C@H]3[C@@](O)(C(=O)OC)[C@H](OC(C)=O)[C@]5(CC)C=CCN6CC[C@]43[C@@H]65)C2)C1 (stereo partly specified) 59.6%, COCc1cc(=O)[nH]c(Nc2nc3ccc(C)cc3o2)n1 70.6%, Cc1cc(C)n(S(=O)(=O)/C=C/c2ccccc2)n1 68.5%, CCCc1cc(C(=O)Cc2ccc(F)cc2)c(O)cc1O 89.5%, CC(C)(C)n1cnc2cc(NS(=O)(=O)c3ccc(Br)cc3)ccc21 61.4%, OCCN1CCN(CCCN2c3ccccc3Sc3ccc(Cl)cc32)CC1 90.6%, Cc1nc2sccn2c(=O)c1CCN1CCC(=C(c2ccc(F)cc2)c2ccc(F)cc2)CC1 92.5%, CCCCc1nc(NCCNC(=O)c2ccco2)c(C#N)c2c1CSC(C)(C)C2 56.1%, CCCCNc1nc2c(c(=O)n(C)c(=O)n2C)n1Cc1cccc(OC)c1 59.5%, COc1cccc(N2CCN(c3ncnc4c3[nH]c3ccccc34)CC2C)c1 (stereo unspecified) 91.9%, CCCC(=O)N1CCN(c2nc(CC(C)C)c3c(c2C#N)CCC3)CC1 53.8%, N=c1c(C(=O)NCc2ccccc2)cc2c(=O)n3ccccc3nc2n1Cc1ccco1 90.5%, OCCN1CCN(CCCN2c3ccccc3Sc3ccc(C(F)(F)F)cc32)CC1 92.3%, C=C1[C@@H](C)C2[C@H](Cc3ccccc3)NC(=O)[C@]23OC(=O)CC[C@H](O)CCC[C@H](C)C/C=C/[C@H]3[C@@H]1O (stereo partly specified) 61%, CCCOC(=O)CSC1=C(C#N)C(c2ccc3c(c2)OCO3)CC(=O)N1 (stereo unspecified) 50.4%
